These results are taken from PubChem BioAssay (NCI).

This is part of a sample that, as a whole, favours compounds with a hit. Of some 83,000 tested, about 20% had one in any assay.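 Activity criterion: percent growth below 10, measured after cells in 96-well plates were exposed to a single compound concentration for 48 hours.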 A number with no mark means an inactive call. The source made the active and inactive calls.

What all share (test): NCI-60 one-dose screen, 48 h (100 = growth as untreated, 0 = no growth, -100 = all killed)
Holding throughout (conditions): 10 µM

The test system of test [1] is NCI-H23 lung.
Test [2] concerns NCI-H226 lung.
The subject of test [3] is NCI-H322M lung.
In test [4] the test system is HOP-62 NSCLC.
Test [5] concerns NCI-H460 lung.
Test [6] relates to HOP-92 NSCLC.
Test [7] has as its system NCI-H522 lung.
Test [8] concerns A549/ATCC NSCLC.
The test system of test [9] is 786-0 renal.
Test [10] deals with COLO 205 colon.

With `O=C(NNC(=O)c1ccncc1)Nc1ccc([N+](=O)[O-])cc1`, the growth was 94.7% in [1]; 115% in test [2]; 105% in test [3]; 97% in [4]; 105% in [5]; 103% in test [6]. Further, the growth is 88.5% in test [7], 106% in test [8], 107% in test [9] and 112% in [10].
Consider `COc1ccc(OC)c([N+](=O)[O-])c1C=O`, for which the growth in [1] is 107%; in [2], 92%; in test [3] it was 101%; in test [4] it was 78.2%; in test [5], 108%; in [6] it was 91.1%. In addition, the growth was 76.9% in [7], 101% in test [8], 110% in test [9] and 124% in [10].
In the case of `CCC(OC(=O)CC(C)C)c1ccccc1` (stereo not given), the growth in [1] was 98.8%; in test [2], 89.4%; in [3], 93.3%; in [4], 96.3%; in test [5], 105%; in [6] it was 92.8%. Further, the growth is 71.8% in [7], 80.6% in [8], 95.2% in [9] and 107% in test [10].
In the case of `C[C@H](NC(=O)[C@@H]1CSSC[C@@H](NC(=O)Cc2nc3ccccc3cc2O)C(=O)NCC(=O)N1C)c1ccccc1`, the growth in test [1] was 106%; in test [2], 104%; in [3], 105%; in test [4] it was 90.2%; in test [5], 94.2%; in [6] it was 116%. Moreover, the growth in test [7] was 88.3%; in test [8], 90.5%; in test [9] it was 114%; in test [10], 89.7%.
As to `O=C(O)CNS(=O)(=O)c1ccc(OCCOc2ccc(S(=O)(=O)NCC(=O)O)cc2)cc1`, the growth in [1] was 95.9%; in [2], 100%; in [3], 97.4%; in test [4] it was 92.8%; in test [5], 109%; in test [6], 104%. In addition, the growth is 88.9% in [7], 104% in test [8], 104% in test [9] and 99.8% in test [10].
For the molecule `COc1ccc(C2C=C(c3ccc(Cl)cc3)N=C3SC=CN32)c(Br)c1` (stereo not given), the growth in test [1] is 71.6%; in test [2] it was 81.4%; in test [3] it was 112%; in test [4], 87.3%; in [5], 76.7%; in test [6], 76.2%. Also, the growth is 65.5% in test [7], 56.8% in [8], 89.6% in [9] and 70.4% in test [10].
As for `Cc1cc(C)c2c(Nc3ncnc4c3sc3nc(C)cc(C)c34)n[nH]c2n1`, the growth in [1] is 98.6%; in [2], 93.8%; in [3] it was 111%; in test [4], 95%; in test [5], 104%; in [6], 102%. Also, the growth in test [7] was 96.9%; in test [8] it was 102%; in test [9], 106%; in test [10] it was 109%.
In the case of `Nc1ncncc1-c1ccc(F)cc1`, the growth in test [1] was 108%; in test [2], 108%; in test [3] it was 108%; in test [4], 105%; in test [5], 110%; in test [6] it was 95.9%. For the same molecule, the growth in test [7] was 119%; in test [8] it was 106%; in test [9], 104%; in test [10] it was 114%.
Take `Cc1ccccc1C1=N[C@@H](Cc2ccccc2)C(=O)c2c(nc3ccccn23)N1`: the growth in [1] is 95.3%; in test [2] it was 98.9%; in [3], 106%; in [4], 93.4%; in test [5], 103%; in test [6], 90.5%. In addition, the growth in test [7] was 121%; in test [8], 91.7%; in test [9] it was 101%; in test [10], 107%.
Regarding `Cc1ccc(S(=O)(=O)Nc2cccc3[nH]c(C(F)(F)F)nc23)cc1`, the growth in test [1] was 39.5%; in test [2], 68.4%; in test [3], 36.4%; in test [4] it was 36.4%; in test [5], 7.86% (active); in [6], -3.66% (active). Moreover, the growth in [7] was -6.23% (active); in test [8], 24%; in test [9] it was 47.7%; in [10] it was -21.6% (active).
For the molecule `Nc1c(CNCc2nnn(Cc3ccccc3)c2N)nnn1Cc1ccccc1`, the growth in test [1] was 103%; in test [2], 100%; in [3] it was 100%; in [4], 98.9%; in [5] it was 103%; in test [6], 90.3%. For the same molecule, the growth in [7] is 102%; in [8], 101%; in test [9], 102%; in [10], 114%.
`CC(C)(C)c1ccc(OCCCCCCN2CCNCC2)cc1`: the growth in [1] was 61.5%; in test [2], 73.4%; in [3], 85.1%; in test [4], 67.8%; in test [5], 35.4%; in test [6] it was 16.8%. Moreover, the growth in [7] was 66.2%; in test [8], 55.1%; in test [9], -50.7% (active); in test [10], -66.7% (active).
Take `COc1ccccc1S(=O)(=O)Nc1ccc2c(c1)CN(C)C(=O)N2`: the growth in test [1] is 56.7%; in test [2], 63%; in test [3], 42.9%; in test [4] it was 44.3%; in test [5] it was 55.8%; in [6], 2.37% (active). Further, the growth was 26.1% in [7], 50.5% in test [8], 72.7% in test [9] and 38.4% in [10].
For the molecule `O=[N+]([O-])C1CC2C=CC1C2` (stereo not given), the growth in test [1] is 100%; in test [2], 94.9%; in test [3] it was 91.1%; in [4], 93.3%; in test [5], 108%; in test [6] it was 110%. Besides, the growth in test [7] is 101%; in [8] it was 92.3%; in test [9], 90.4%; in [10], 115%.
For `Fc1ccc2[nH]c3c(NCCCN4CCOCC4)ncnc3c2c1`, the growth is 83.2% in test [1]; 62.2% in [2]; 53.6% in test [3]; 32.7% in [4]; 54% in test [5]; 63.9% in test [6]. In addition, the growth is 58.1% in [7], 54.5% in test [8], 24.1% in test [9] and 53.4% in test [10].
For the molecule `O=c1c2cccc3c(Nc4ccc(Br)cn4)ccc(c32)c2nc3ccccc3n12`, the growth in [1] was 81.3%; in [2], 93.2%; in [3] it was 77.9%; in test [4] it was 87.6%; in [5] it was 86.6%; in test [6], 62.4%. In addition, the growth in [7] is 89.4%; in test [8], 106%; in test [9] it was 96.9%; in test [10], 88.2%.
Turning to `COc1cc(C2C=C(c3ccc(Cl)cc3)N=C3SC(C)=CN32)cc(OC)c1OC` (stereo not given), the growth in test [1] was 93.8%; in test [2], 96.9%; in [3], 97.3%; in [4] it was 109%; in test [5], 102%; in test [6], 95.2%. The growth is 69.9% in [7], 83.8% in test [8], 89.5% in test [9] and 109% in [10].
As to `CCCCCCCCCCCCCCCCCBr`, the growth in [1] is 106%; in [2], 94.9%; in [3], 94.6%; in test [4], 104%; in test [5], 106%; in test [6] it was 98.8%. In addition, the growth in [7] was 98.4%; in test [8], 108%; in test [9], 104%; in [10], 106%.
Take `O=C(N/N=C/c1ccccc1O)c1ccccc1`: the growth in [1] was 41.3%; in [2], 27.2%; in [3], 34.3%; in test [4], 38.9%; in [5], 9.53% (active); in test [6], 7.78% (active). Moreover, the growth in test [7] is -4.7% (active); in [8], 38.7%; in test [9] it was 17.9%; in [10], 19.3%.
For `Oc1ccc(Cn2cc3c(c2-c2ccccc2)CCc2cnoc2-3)cc1`, the growth in test [1] is 92.8%; in test [2] it was 96.4%; in test [3], 116%; in test [4], 99.2%; in test [5] it was 105%; in [6], 79.2%. In addition, the growth was 84.5% in [7], 84.1% in test [8], 92.9% in test [9] and 98% in test [10].
In the case of `COc1cc(C(c2c[nH]c3ccccc23)N2CCCC2)ccc1OCc1ccccc1` (stereo not given), the growth in test [1] was 82%; in test [2] it was 80.1%; in test [3], 72.7%; in test [4], 90.3%; in [5], 98.9%; in test [6] it was 12.7%. Moreover, the growth in test [7] is 71.1%; in test [8], 94.5%; in test [9] it was 87.4%; in test [10] it was 104%.
`CC(C)OP(=O)(O)c1ncc(-c2ccc(C(F)(F)F)cc2)c(NC2CCCCCC2)n1`: the growth is 62.6% in test [1]; 74.1% in test [2]; 91.1% in [3]; 70.5% in test [4]; 41.5% in test [5]; 22.8% in test [6]. Also, the growth in test [7] is 48.8%; in [8], 49.2%; in [9] it was 81.6%; in test [10], 61%.
As to `CCN(Cc1ccccc1)C1CCN(Cc2cc(Br)ccc2O)CC1`, the growth was 41.3% in test [1]; 63.4% in test [2]; 88.8% in test [3]; 58.1% in test [4]; 49.6% in test [5]; 5.9% (active) in [6]. The growth in test [7] is 61%; in [8], 58.9%; in [9], 62.7%; in test [10], -20.6% (active).
As to `Clc1ccc(-c2nc(-c3cccs3)cn3ccnc23)cc1`, the growth in test [1] was 71.1%; in [2], 72%; in test [3] it was 97.4%; in test [4], 57.7%; in test [5] it was 81.3%; in [6] it was 81.5%. Besides, the growth in test [7] is 28%; in test [8] it was 57.4%; in [9] it was 99.8%; in [10], 71.1%.
With `COC(=O)C1(C(=O)OC)C2C(=O)C3C(C21)C3(C(=O)OC(C)(C)C)C(=O)OC(C)(C)C` (stereo not given), the growth is 107% in [1]; 89.5% in [2]; 108% in test [3]; 99.9% in test [4]; 113% in [5]; 97.8% in test [6]. Besides, the growth is 111% in test [7], 109% in [8], 102% in test [9] and 115% in [10].
Consider `COc1cc(-c2cc(/C=C/C(C)=O)[nH]n2)cc(OC)c1OC`, for which the growth is 87.7% in test [1]; 81.7% in test [2]; 79.4% in [3]; 84.2% in test [4]; 95.2% in [5]; 74.9% in test [6]. Besides, the growth was -66% (active) in [7], 86.2% in test [8], 84.5% in [9] and 93.4% in test [10].
Turning to `C[C@@H]1C(=O)N(C[C@H](Cc2ccccc2)NC(=O)OCc2ccccc2)[C@]1(Cc1ccccc1)C(=O)OCc1ccccc1`, the growth in test [1] was 34.3%; in test [2], 48.5%; in [3], 72.4%; in test [4], 70.9%; in test [5], 34.9%; in test [6], 51.2%. Besides, the growth in test [7] is 28.9%; in test [8] it was 20.8%; in test [9], 58.3%; in [10], 7.23% (active).
For the molecule `CCc1nn2c(-c3cc(OC)c(OC)c(OC)c3)c(-c3cc(OC)c(OC)c(OC)c3)nc2s1`, the growth was 87.9% in test [1]; 92% in test [2]; 81.6% in [3]; 40.8% in test [4]; 97.1% in test [5]; -15.2% (active) in test [6]. Besides, the growth in test [7] is 46%; in [8], 86%; in [9] it was 58.6%; in test [10] it was 94.9%.
